High-throughput results: PubChem BioAssay, National Center for Advancing Translational Sciences (NCATS)
BLM helicase inh = blocks DNA unwinding by human BLM helicase | recombinant BLM DNA unwinding, fluorescence dequenching | Potency, µM (top dose mostly 56.1 µM), for inactives: at the top dose activity change, negative = inhibition, actives largely listed as inhibitors | AID 2528 | 350,000 compounds, 0.2% hits | P54132;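 further: potency means the concentration at half of the fitted maximal effect; plate controls were vehicle for no effect and no enzyme for full effect; nearly all actives have a fitted effect of over 35% in size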
FEN1 inh = inhibitors of human flap endonuclease 1; Potency, µM (highest dose often 114 µM), without a hit: at the highest dose activity change, negative = inhibition, usual class: inhibitors; 390,000 compounds, 0.35% hits; Recombinant FEN1 flap cleavage, fluorescence, 15 min; further: potency means the concentration at half of the fitted maximal effect; nearly all actives have a fitted effect of over 65% in size
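Reaction started by adding substrate (50 nM final) to 10 nM enzyme after 15 min room-temperature compound preincubation. Reads at 0 and 15 min, with data normalized and fitted to a four-parameter Hill equation.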
RECQ1 inh-1 = RECQ1 (human) helicase inhibition; 240,000 compounds, 0.54% hits; AID 2549; Potency, µM (titrated, usually from 57.3 µM), for the others: at the top dose activity, negative = inhibition, hits mostly inhibitors; RECQ1 DNA unwinding, red fluorescence kinetic read; P46063;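 further: potency means the concentration at half of the fitted maximal effect; plate controls were vehicle for no effect and no enzyme for full effect; nearly all actives have a fitted effect of over 30% in size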
Target sequence (P46063 whole entry, looked up): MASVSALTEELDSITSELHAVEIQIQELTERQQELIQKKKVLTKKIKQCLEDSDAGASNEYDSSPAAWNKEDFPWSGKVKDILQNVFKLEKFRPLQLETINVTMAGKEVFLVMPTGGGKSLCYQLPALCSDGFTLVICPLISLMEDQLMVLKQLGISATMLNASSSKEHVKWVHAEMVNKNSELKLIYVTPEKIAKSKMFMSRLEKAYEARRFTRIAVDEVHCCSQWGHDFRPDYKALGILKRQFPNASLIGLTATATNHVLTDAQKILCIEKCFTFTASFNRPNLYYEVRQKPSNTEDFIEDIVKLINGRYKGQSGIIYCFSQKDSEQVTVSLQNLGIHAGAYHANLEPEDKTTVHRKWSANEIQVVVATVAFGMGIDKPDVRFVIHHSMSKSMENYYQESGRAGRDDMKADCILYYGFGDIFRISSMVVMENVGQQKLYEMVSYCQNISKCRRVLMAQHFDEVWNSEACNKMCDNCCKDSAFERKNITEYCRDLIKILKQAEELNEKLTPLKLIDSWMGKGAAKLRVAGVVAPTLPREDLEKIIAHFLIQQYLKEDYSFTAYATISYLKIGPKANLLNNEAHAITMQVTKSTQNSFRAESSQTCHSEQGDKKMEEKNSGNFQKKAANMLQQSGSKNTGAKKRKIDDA
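RECQ1T1 50 nM; forked duplex (20 bp + 30-nt ss tails) 200 nM, ATP 2 mM final; pH 8.0, 2 mM MgCl2, 2.5 ug/ml poly(dI-dC); 15 min compound preincubation; discontinuous kinetic read over 2 h at RT.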
PI5P4K alpha inh = PI5P4K alpha (human) kinase inhibition. P48426. PI5P4Kalpha enzyme, ADP-Glo luminescence, 60 min; hits give low values. max response, %. 330,000 compounds, 1.2% hits. AID 652105; active means max response of -50% or lower; inconclusive means between -30% and -50%; inactive means -30% or higher; further: value at the top dose of about 77 µM
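Luminescence from ADP-Glo served as readout of PI5P4Kalpha activity in a qHTS format. Reaction: enzyme, substrate, compound, ATP at 5 microM final, 60 min at RT.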
WRN helicase inh = blocks human WRN helicase; Potency, µM (series often up to 114 µM), for the others: at the highest dose activity change, negative = inhibition, hits mostly inhibitors; 360,000 compounds, 0.46% hits; WRN helicase unwinding, fluorescent forked duplex, kinetic; Q14191; AID 651768; further: potency means the concentration at half of the fitted maximal effect; nearly all actives have a fitted effect of over 55% in size
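Kinetic red-fluorescence monitoring (525/598 nm) tracks WRN helicase activity after 100 nM fluorophore-quencher forked duplex and 2 mM ATP are added to 20 nM enzyme pretreated 15 min at room temperature with compound.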
APEX1 inh = inhibitors of human APE1 endonuclease | P27695 | recombinant APE1, TAMRA/BHQ-2 abasic DNA cleavage fluorescence | Potency, µM (highest dose often 65.8 µM), without a hit: at the top dose activity change, negative = inhibition, usual class: inhibitors | 350,000 compounds, 0.35% hits | AID 2517;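 further: potency means the concentration at half of the fitted maximal effect; plate controls were vehicle for no effect and reference inhibitor for full effect; nearly all actives have a fitted effect of over 55% in size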
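0.75 nM APE1 + cpd, 15 min RT; start w/ 50 nM TAMRA/BHQ-2 THF-abasic dsDNA; kinetic fluor 525/598 nm ×3 reads @60 s; Δ(read3−read1); normalized to DMSO and NSC13755 control wells.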
RECQ1 inh conf = confirmation of human RECQ1 helicase inhibitors; shares compounds with RECQ1 inh-1; RECQ1 helicase DNA unwinding, fluorescence; Potency, µM (titrated, usually from 229 µM), inactives show top-dose activity change, negative = inhibition, actives largely listed as inhibitors; 610 compounds, 28% hits; AID 2708; further: potency means the concentration at half of the fitted maximal effect; nearly all actives have a fitted effect of over 45% in size
ADP FP counter = counter-screen for RECQ1 inhibitors: ADP displacement; 530 compounds, 27% hits; Potency, µM (doses to about 228 µM), for inactives: top-dose activity change, negative = inhibition, actives largely listed as inhibitors; ADP fluorescence polarization displacement counterscreen; shares compounds with RECQ1 inh-1; further: potency means the concentration at half of the fitted maximal effect; nearly all actives have a fitted effect of over 45% in size
RECQ1 inh-2 = confirmation of human RECQ1 helicase inhibitors. Potency, µM (highest dose often 119 µM), without a hit: at the top dose activity, negative = inhibition, actives largely listed as inhibitors. 1,100 compounds, 15% hits. shares compounds with RECQ1 inh-1. AID 504841. recombinant RECQ1 DNA unwinding, red fluorescence; further: potency means the concentration at half of the fitted maximal effect; nearly all actives have a fitted effect of over 50% in size
* hit, by the source's call; i = inactive; ? = inconclusive; . = no result given; [ ] = dose if it differs, or a comment. The list is not random: actives were taken first. Their share in the collection is about 1.5%. Unless noted, the call rests on the fitted dose curve; in most records, active means well fitted curve in the direction sought with a large enough effect; inconclusive means small, poorly fitted or top-dose-only effect, or another doubt; inactive means no such curve, though single readings can be large; an effect the other way counts as inactive or inconclusive. Unless noted, on the % scale 0 is the no-effect control and ±100 the full control effect.

SMILES	BLM helicase inh	FEN1 inh	RECQ1 inh-1	PI5P4K alpha inh	WRN helicase inh	APEX1 inh	RECQ1 inh conf	ADP FP counter	RECQ1 inh-2
O=C(O)CC(SCC(=O)NC1CCCc2ccccc21)C(=O)O (configuration not stated)	1%	5%	7%	0	4%	-2%	1%	6%	.
COCCn1c(C)cc(C(=O)COC(=O)c2cc3c(s2)CCC3)c1C	-25%	-27%	?	?	?	13µM*	.	.	?
CC(C)OCCCNC(=O)CSc1c2c(nc3ccc(Cl)cc13)CCCC2	-3%	-12%	.	.	.	.	.	.	.
COc1ccc(CN2CC[C@H]3C=CC[C@@H](C(=O)Nc4ccccc4)[C@H]3C2=O)cc1OC	.	-4%	.	.	.	.	.	.	.
COc1ccc(CCNC(=O)c2ccc(Cn3c(=O)c4cccn4c4cccnc43)cc2)cc1OC	-6%	-2%	.	.	.	.	.	.	.
CCc1nc(Oc2cccc(F)c2)c2oc3ccccc3c2n1	-6%	0%	.	.	.	.	.	.	.
Cc1cc(C)cc(C(=O)Nc2ccc(-c3nc4ncccc4o3)cc2)c1	-10%	11%	.	.	.	.	.	.	.
CCOC(=O)N(C(=O)c1ccccc1)c1ccccc1	.	-5%	.	.	.	.	.	.	.
Nc1c(C(=O)Nc2ccc(F)cc2)sc2nc(-c3ccco3)ccc12	-14%	17%	22µM*	-26	-10%	?	.	.	-16%
Clc1ccc(-c2nc3ccc(Cl)cn3c2Cc2cccc(Cl)c2)cc1	.	.	.	-4	-12%	.	.	.	.
CC[C@H](C)[C@H](NC(=O)[C@H](C)NC(=O)CNC(=O)[C@H](CCCCN)NC(=O)[C@H](CC(N)=O)NC(=O)[C@H](CO)NC(=O)CN)C(=O)N[C@H](C(=O)NCC(=O)N[C@@H](CC(C)C)C(=O)N[C@@H](CCSC)C(=O)O)[C@@H](C)CC	-3%	.	7%	.	.	2%	.	.	.
Cn1c(Cn2nnc3ccccc32)nnc1SCC(=O)N1c2ccccc2Sc2ccccc21	-5%	-3%	i	.	-12%	?	-4%	25%	.
O=[N+]([O-])c1ccc(Cl)cc1C=NNc1ccccn1	.	-3%	.	-1	-2%	.	.	.	.
O=C1OC(c2cccs2)=N/C1=C\c1ccc(-c2cccc(Cl)c2)o1	?	-1%	-6%	.	-23%	3%	.	.	.
COc1cc(OC)cc(C(=O)O/N=C(\N)c2ccccn2)c1	-12%	-5%	-15%	1	7%	12%	.	.	.
CCCCc1nc2ccccc2c(=O)n1NC(=O)c1c(O)c2c(n(CC(C)C)c1=O)CCCC2	-10%	0%	i	1	2%	-3%	?	38%	.
CCCCn1c(C)cc2c(c1=O)[C@H]1O[C@](CCCC)(Cc3cc(OC)c(OC)cc31)O2	-1%[12.4 µM]	.	.	.	.	0%[12.4 µM]	.	.	.
O=C(/C=C/c1ccco1)NCC(=O)N/N=C/c1ccc(Cl)cc1	-2%	-9%	i	-29	-3%	-4%	.	.	.
COc1cc(OC)cc(C(=O)NCc2ccc3c(c2)CCN3C(=O)c2ccccc2)c1	-3%	0%	.	.	.	.	.	.	.
CC(=O)[O][Al][O]C(C)=O	4%	.	.	.	.	.	.	.	.
CCCCN(C(=O)Cn1ncc(Cl)c(Cl)c1=O)c1c(N)n(CC(C)C)c(=O)[nH]c1=O	-18%	-20%	28µM*	-52*	-34%	-5%	.	.	?
CCc1nc2nc(C)cc(Nc3ccc(Br)cc3F)n2n1	0%	-6%	.	.	.	.	.	.	.
Cc1ccc(NCc2ccccc2OCc2ccccc2F)cc1	-23%	-14%	-14%	21	-3%	-10%	.	.	.
O=C(O)c1cc(N(Cc2ccccc2O)Cc2ccccc2O)ccc1O	-10%	?	?	.	.	?	.	.	?
O=[N+]([O-])c1cc(Cl)c2cccnc2c1O	1%	-20%	i	-2	2%	-12%	.	.	.
SMILES	BLM helicase inh	FEN1 inh	RECQ1 inh-1	PI5P4K alpha inh	WRN helicase inh	APEX1 inh	RECQ1 inh conf	ADP FP counter	RECQ1 inh-2
Cc1nc(C(=O)Nc2cccc(Cl)c2)nn1-c1cc(OC(C)C)c(Cl)cc1Cl	-9%	-1%	35µM*	.	-21%	-4%	.	.	-13%
Cc1ccc(NC(=O)CSc2nnc(C)s2)c(C)c1	-2%	-27%	.	.	.	.	.	.	.
COc1ccc(-c2nnc3sc(-c4ccco4)nn23)cc1OC	1%	2%	1%	.	1%	-11%	.	.	.
Cc1ccc2c(c1)S/C(=C/c1ccc[n+](C)c1)N2CCO	48%	?	5%	-6	3%	0%	.	.	.
CCCSCCCNC(=O)CN1C(=O)COc2ccc(S(=O)(=O)N3CCC(C)CC3)cc21	-3%	14%	.	.	.	.	.	.	.
CNc1ccc(Br)cc(C(=O)/C=C/c2cccc(OC)c2)c1=O	-29%	?	28µM*	-26	-34%[57.1 µM]	?	.	.	?
COc1cc(-c2nnc(SCCOc3ccc(Cl)cc3)o2)cc(OC)c1OC	-3%	-6%	.	.	.	.	.	.	.
Oc1ccccc1-c1nnc(SCCN2CCOCC2)n1Cc1ccccc1	0%	-14%	1.6µM*	1	-16%	-1%	8%[114 µM]	-10%[91.9 µM]	?
Cc1cc(OCc2nnc(SC(C)C(=O)O)n2-c2ccccc2)ccc1Cl (configuration not stated)	-10%	7%	.	4	22%	51%	.	.	.
O=C(C1COc2ccccc2O1)N1CCc2ccccc21 (configuration not stated)	-22%	0%	?	.	?	?	.	.	13µM*
N#C/C(=C/c1ccc(N2CCCCC2)o1)C(=O)Nc1ccc(Cl)cc1	-6%	-2%	-1%	.	-7%	10%	.	.	.
COc1ccc(-c2csc(NC(=O)c3cc(-c4cccs4)nc4ccccc34)n2)c(OC)c1	-3%	3%	-8%	1	3%	0%	.	.	.
CCc1ccc(NC(=O)COC(=O)c2ccc(Cl)c(S(=O)(=O)N3CCCCCC3)c2)cc1	-6%	-10%	?	6	-15%	8%	.	.	?
